# rTrxR1 inhibitor = rat TrxR1 inhibition; O89049; recombinant rTrxR1, NADPH fluorescence consumption, selenite substrate; Potency, µM (highest dose often 114 µM), for inactives: at the top dose activity change, negative = inhibition, usual class: inhibitors; 1% of 390,000 active; AID 588453; also: nearly all actives have a fitted effect of over 65% in size
#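 Rat TrxR1 (90 nM in the dispensed reagent) was pre-reduced with 400 uM NADPH for 5 min at room temperature, then incubated with compound for 15 min. After 400 uM selenite was added, NADPH fluorescence (Ex 340/Em 450 nm) was followed for 8 min.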
# TrxR1 substrate = rat thioredoxin reductase 1 substrate activity; purified TrxR1 substrate turnover, NADPH consumption readout; Potency, µM (series often up to 114 µM), for the others: at the top dose activity change, negative = substrate turnover; 0.01% of 390,000 active; AID 588456; also: nearly all actives have a fitted effect of over 50% in size
#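 Rat TrxR1, dispensed at 90 nM, was prereduced with 400 uM NADPH (final) for 5 min at ~22 deg C, then incubated with compound 15 min before 400 uM selenite. A first-read NADPH fluorescence drop versus no-compound background flagged substrates.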
# mIDH1 inhibitor = human IDH1 R132H inhibition | O75874 | IDH1-R132H enzyme, NADPH consumption, diaphorase/resazurin fluorescence | Potency, µM (doses to about 76.6 µM), inactives show at the top dose activity change, negative = inhibition, usual class: inhibitors | 0.093% of 390,000 active; also: nearly all actives have a fitted effect of over 65% in size
# Target sequence (O75874 whole entry R132H, stated change not applied): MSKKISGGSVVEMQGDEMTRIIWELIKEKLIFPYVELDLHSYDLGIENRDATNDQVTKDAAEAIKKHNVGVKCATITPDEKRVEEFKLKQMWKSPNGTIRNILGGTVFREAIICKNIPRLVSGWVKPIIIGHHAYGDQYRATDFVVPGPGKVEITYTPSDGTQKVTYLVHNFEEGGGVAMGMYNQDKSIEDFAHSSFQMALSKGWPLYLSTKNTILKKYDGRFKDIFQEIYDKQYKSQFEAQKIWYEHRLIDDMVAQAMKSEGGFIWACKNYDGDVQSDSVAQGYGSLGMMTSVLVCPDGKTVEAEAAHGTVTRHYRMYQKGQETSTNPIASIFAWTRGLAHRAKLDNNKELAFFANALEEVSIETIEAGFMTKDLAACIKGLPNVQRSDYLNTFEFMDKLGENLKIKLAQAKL
#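 IDH1-R132H (0.5 ug/mL dispensed) in pH 7.5 Tris buffer was preincubated 30 min with compound, then given a substrate mix of 0.016 mM NADPH and 2 mM alpha-KG for 80 min at room temperature; remaining NADPH was read by diaphorase/resazurin fluorescence.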
# Sfp PPTase inh = blocks B. subtilis Sfp PPTase activity | Q9F4F7 | Biochemical Sfp PPTase activity, qHTS | Potency, µM, without a hit: largest response in the series, negative = inhibition, usual class: inhibitors | 3.5% of 310,000 active | AID 1490;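 also: the enzyme is Sfp with the accession as filed and its product quenches rhodamine fluorescence; 0% = enzyme reaction without inhibitor and -100% = no enzyme wells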
#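 Step 1, compound plus 15 nM Sfp-PPTase, 15 min, room temperature. Step 2, add rhodamine-CoA (5 uM) and BHQ-2-YbbR (12.5 uM). Step 3, read 525/598 nm fluorescence at 0 and 30 min.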
# PLK1 PBD inh = blocks phosphopeptide binding to human PLK1 polo-box domain; P53350; Plk1 PBD binding of FITC phosphopeptide, fluorescence polarization; Potency, µM, without a hit: max response, negative = inhibition, actives largely listed as inhibitors; 2.8% of 360,000 active; also: series mostly up to about 57 µM; nearly all actives have a fitted effect of over 65% in size
# VDR inhibitor = blocks the human vitamin D receptor; Potency, µM, for the others: max response, negative = inhibition, actives largely listed as inhibitors; VDR-SRC2-3 peptide fluorescence polarization, 2 h; 0.93% of 400,000 active; P11473
#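 Inhibition of the VDR/SRC2-3 peptide interaction is quantified by fluorescence polarization. Compounds (23 nl, pintool) incubate with the reagents for 2 hours at ambient room temperature.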
# An asterisk follows results filed as active; i = inactive; ? = inconclusive; / = not tested or not shown; ! = a repeat was not active; [ ] = remark or other dose. Most compounds without a hit are left out; they make up all but 5.2% or so of the library. Calls follow the shape of the dose curve; as a rule, active = well fitted curve in the direction sought with a large enough effect; inconclusive = small, poorly fitted or top-dose-only effect, or another doubt; inactive = no such curve, though single readings can be large; an effect the other way counts as inactive or inconclusive. Unless noted, % is scaled to controls: 0 for no effect and ±100 for the full control effect; potency is read from the fitted curve at half-maximal effect.
SMILES,rTrxR1 inhibitor,TrxR1 substrate,mIDH1 inhibitor,Sfp PPTase inh,PLK1 PBD inh,VDR inhibitor
Nc1ncnc2nc(SCC(=O)Nc3ccccc3F)[nH]c12,1.8%[57.1 µM],4.5%[57.1 µM],-7.3%,7.7%,0.7%,2.6%
CCc1nnc(NC(=O)CN2CCN(C3CCCCC3)CC2)s1,21.2%,11.4%,7.5%,89.1µM*,-7.5%,10.2%
COCCN(C(=O)CCl)C(C(=O)NC1CCCCC1)c1ccccc1C (configuration not stated),28.2µM*,3.3%,-1.4%,6.8%,-12.5%,-22.5%
Brc1cc(Br)c[n+](CCc2ccccc2)c1,4.8%,3.0%,/,/,/,/
CCCCNc1nc(C)nc2c1nc(-c1ccccc1)n2CCN(C)C,/,/,/,14.5%,/,/
CCNC(=O)c1c(NC(=O)COc2ccc(F)cc2)sc2c1CCCC2,6.1%,2.9%,15.2%,/,/,1.3%
CCOC(=O)C1CCCN(c2c(C(=O)c3ccccc3)cnc3ccc(OC)cc23)C1 (configuration not stated),11.6%[57.1 µM],-7.9%,-16.1%,-3.6%,-20.7%,-24.2%
O=C(Nc1nnc(S(=O)(=O)N2CCCc3ccccc32)s1)c1ccccc1Br,-16.6%,-11.2%,-0.6%,/,/,6.0%
Cc1cccc2cc(C(c3nnnn3C(C)(C)C)N3CCN(C(=O)c4ccco4)CC3)c(=O)[nH]c12 (configuration not stated),-5.2%,-4.2%,0.4%,56.2µM*,-6.2%,0.0%
CCCCC1=CC2=C(c3ccco3)C(=O)C(C)(OC(=O)c3ccc(OC)cc3)C(=O)C2=CN1CCOC (configuration not stated),?,-9.0%,-15.1%,-6.6%,-17.5%,-26.5%
O=C(CSc1ccccn1)Nc1ccc2[nH]c(=O)[nH]c2c1,6.8%,2.3%,5.8%,/,26.7µM*,-2.6%
Cc1ccc(/C=C2\SC(=S)N(/N=C/c3cc([N+](=O)[O-])ccc3O)C2=O)o1,22.4µM*,-14.3%,-2.7%,25.1µM*,11.9µM*,?
COc1ccc(OC)c(C2c3c(-c4ccc(Br)cc4)n[nH]c3C(=O)N2c2ccc(Cl)cc2)c1 (configuration not stated),17.6%,1.8%,-1.2%,/,/,-10.9%
COc1ccc(NC(=O)Cn2c(=O)oc3cc(S(=O)(=O)NC(C)C)ccc32)cc1OC,5.4%[57.1 µM],5.2%[57.1 µM],-7.6%,/,/,7.3%
Cc1ccc(S(=O)(=O)CCSc2cccc(C(=O)Nc3ccccc3C(=O)O)c2)cc1,48.2%,-7.0%,-3.5%,-10.5%,1.68µM*,79.4µM*
Cc1nn(C)c(C)c1S(=O)(=O)N(CC(=O)Nc1ccc(F)cc1F)c1ccc(C(C)C)cc1,5.8%,-9.2%,15.1%,/,/,-9.3%
O=[N+]([O-])c1ccc(/C=N/Nc2nc(N3CCCC3)nc(N3CCCC3)n2)o1,-59.1%[57.1 µM],9.8%,3.9%,-2.2%,-13.9%,17.2%
CC1=C(C(=O)NC2CCCCC2C)C2(CCC(C)CC2)OC1=O (configuration not stated),29.4%[57.1 µM],11.0%[57.1 µM],0.9%,14.7%,-5.1%,-14.8%
CC(C)C[C@@H](CNCC(=O)[C@H](CC(C)C)NC(=O)c1[nH]cnc1C(=O)N[C@@H](C)CN)NC(=O)c1nc[nH]c1C(=O)N[C@@H](CC(C)C)C(=O)O,-12.9%,-6.2%,-4.7%,/,26.7µM*,?
NC(=O)C1CCN(C2=C(NS(=O)(=O)c3ccc(Cl)cc3)C(=O)c3ccccc3C2=O)CC1,20µM*,-2.2%,-1.5%,-14.7%,-13.3%,-8.6%
Cc1c(NC(=O)Nc2ccc(Cl)c(Cl)c2)sc2nc3n(c(=O)c12)CCC(C)CC3 (configuration not stated),17.5%,-2.3%,-14.8%,/,/,-0.5%
CC(C)(C)NC(=O)C(c1ccco1)N(C(=O)Cn1nnc(-c2ccc(F)cc2)n1)c1cccc(F)c1 (configuration not stated),19.0%,1.6%,-4.5%,15.4%,-6.9%,-8.7%
O=C(Cc1nc2ccccc2s1)c1ccc(O)cc1O,/,/,/,50.1µM*,/,/
Cc1ccc2cccnc2c1NC(=S)NC(=O)c1ccccc1,-30.8%[57.1 µM],7.5%[57.1 µM],-0.9%,17.8µM*,-16.0%,?
O=C(Nc1nc(-c2ccccc2)c(-c2ccccc2)o1)c1ccc(F)cc1,2.2%,-1.3%,-0.4%,9.2%,2.99µM*,-9.4%
NCCc1ccc(O)c(O)c1,?,5.5%[57.1 µM],5.0%,79.4µM*!,-10.9%,-1.3%
